# “And” between values parts separate entries of the source, which are not always exact repeats. Equal entries are not always repeated. Results filed as inconclusive are left out. Some compounds were tested as several samples or in several runs, with calls that do not always agree. The source made the active and inactive calls. Rule for the calls: active = hit-call score of the fitted dose curve at least 0.9, where 1 is the maximum; inconclusive = response in the unintended direction; inactive = score below 0.9.
# Key:
# [1] = target: chimpanzee Androgen Receptor (AR), AR (gene 747460) (UniProt O97775); experiment: NVS_NR_cAR: NovaScreen (NVS) Nuclear Receptor Binding Assay for chimpanzee Androgen Receptor (AR) (AID 2283346);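 note: radioligand displacement from AR measured by scintillation counting in a cell-free assay; a loss of bound radioligand signal versus DMSO counts as binding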
# Procedure, shortened: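 Cell-free competition binding with insect-cell (Sf9/Sf21) extracted chimpanzee AR; scintillation signal from lysate at 72 h. Screened in duplicate at 25 uM, then concentration-response for actives; fitting relative to DMSO.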
# [2] = target: Estrogen receptor (Homo sapiens) (UniProt P03372); experiment: OT_ER_ERaERa_1440: Odyssey Thera (OT) 24-hour HEK293T Protein-Complementation Assay for Estrogen Receptor-alpha/-alpha Homodimer (AID 2283349);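 note: hits raise fluorescence above DMSO for agonists and antagonists alike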
# Procedure, shortened: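 Protein-fragment complementation between two human ERα ligand-binding domains (aa 310-547) in stably transfected HEK293T cells was monitored after 24 h treatment, using fluorescence intensity relative to vehicle controls.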
# [3] = target: Estrogen receptor (Homo sapiens) (UniProt P03372); experiment: OT_ER_ERaERa_0480: Odyssey Thera (OT) 8-hour HEK293T Protein-Complementation Assay for Estrogen Receptor-alpha/-alpha Homodimer (AID 2283351);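 note: rise in fluorescence from reassembled reporter fragments on ERα LBD homodimer in nucleus or whole cell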
# Procedure, shortened: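 HEK293T cells stably expressing the human ERα ligand-binding domain (aa 310-547) as a homodimer PCA were dosed with compound for 8 h. Gain of fluorescence intensity versus DMSO vehicle was read by laser scanning cytometry.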
# [4] = target: T1, Estrogen receptor (Homo sapiens) + Estrogen receptor beta (Homo sapiens) (UniProt P03372+Q92731); experiment: OT_ER_ERaERb_0480: Odyssey Thera (OT) 8-hour HEK293T Protein-Complementation Assay for Estrogen Receptor-alpha/-beta Heterodimer (AID 2283352)
# Procedure, shortened: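 HEK293T cells expressing ER-alpha/ER-beta LBD fusions to complementary reporter fragments were dosed with compound for 8 hours. Heterodimer formation was read as increased nuclear (agonist) or nuclear plus cytoplasmic (antagonist) mean fluorescence intensity versus DMSO vehicle.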
# [5] = target: T1, Estrogen receptor (Homo sapiens) + Estrogen receptor beta (Homo sapiens); experiment: OT_ER_ERaERb_1440: Odyssey Thera (OT) 24-hour HEK293T Protein-Complementation Assay for Estrogen Receptor-alpha/-beta Homodimer (AID 2283356);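 note: heteromer of ER alpha and ER beta binding domains; hits raise reporter fluorescence and both agonists and antagonists give an increase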
# Procedure, shortened: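 HEK293T cells stably expressing a PCA pair of ERα LBD (aa 310-547) and ERβ LBD (aa 263-489) were dosed for 24 h. Fluorescence intensity increase versus DMSO vehicle was fitted as gain-of-signal.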
# [6] = target: Estrogen receptor beta (Homo sapiens) (UniProt Q92731); experiment: OT_ER_ERbERb_0480: Odyssey Thera (OT) 8-hour HEK293T Protein-Complementation Assay for Estrogen Receptor-beta/-beta Homodimer (AID 2283357);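 note: active means signal gain over DMSO baseline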
# Procedure, shortened: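 Cells (HEK293T, stable ER-beta LBD PCA pair) are treated 8 hours, fixed and Draq5-stained; signal is fluorescence intensity increase relative to vehicle, fitted in the gain direction.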
# [7] = target: Estrogen receptor (Homo sapiens) (UniProt P03372); experiment: NVS_NR_hER: NovaScreen (NVS) Nuclear Receptor Binding Assay for human Estrogen Receptor (ER) (AID 2283348)
# Procedure, shortened: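 Scintillation signal from bound radioligand was measured 18 hours after chemical addition to cell-free MCF7 protein extracts, with DMSO as baseline. Activity was scored as signal loss; compounds ran first at 25 uM in duplicate.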
# [8] = target: bovine Estrogen Receptor (ER), ESR1 (gene 407238) (UniProt P49884); experiment: NVS_NR_bER: NovaScreen (NVS) Nuclear Receptor Binding Assay for bovine Estrogen Receptor (ER) (AID 2283345);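 note: actives lower the bound radioligand count which means they displace the ER ligand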
# Procedure, shortened: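 Cell-free radioligand binding with receptor from bovine uterine membranes, read by scintillation counting 18 h after dosing. Loss of specific binding was scored against DMSO; primary screen at 25 uM in duplicate, actives then run as concentration series.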
# PGR (gene 5241) = PGR (gene 5241) (UniProt P06401); experiment: NVS_NR_hPR: NovaScreen (NVS) Nuclear Receptor Binding Assay for human Progestron Receptor (PR) (AID 2283360);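 note: active means loss of bound radioligand signal versus DMSO baseline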
# Procedure, shortened: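 Cell-free radioligand binding using receptor protein extracted from T47D cells, read by scintillation counting 18 hours after dosing. Loss of signal relative to DMSO baseline indicates displacement; primary screen single concentration 25 uM in duplicate, actives followed in concentration series.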
# [9] = target: rat Mineralocorticoid Receptor (MR), Nr3c2 (gene 25672) (UniProt P22199); experiment: NVS_NR_rMR: NovaScreen (NVS) Nuclear Receptor Binding Assay for rat Mineralocorticoid Receptor (MR) (AID 2283355)
# Procedure, shortened: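 Adrenalectomized rat brain supernatant was dosed with test chemical, then radioligand binding was measured by scintillation counting at 24 h. Initial testing ran in duplicate at 25 uM, followed by concentration series for actives.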
# [10] = target: human Peroxisome Proliferator-activated Receptor alpha (PPARa), PPARA (gene 5465) (UniProt Q07869); experiment: NVS_NR_hPPARa: NovaScreen (NVS) Nuclear Receptor Binding Assay for human Peroxisome Proliferator-activated Receptor alpha (PPARa) (AID 2283359);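 note: activity means loss of TR-FRET signal versus DMSO baseline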
# Procedure, shortened: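 Chemicals were first screened in duplicate at 25 uM, and active ones were retested across concentration series. Binding was monitored by TR-FRET one hour after dosing, with decreased signal against DMSO counted as activity.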
# T1 sequence (P03372 whole entry, looked up, the tested form may be a part): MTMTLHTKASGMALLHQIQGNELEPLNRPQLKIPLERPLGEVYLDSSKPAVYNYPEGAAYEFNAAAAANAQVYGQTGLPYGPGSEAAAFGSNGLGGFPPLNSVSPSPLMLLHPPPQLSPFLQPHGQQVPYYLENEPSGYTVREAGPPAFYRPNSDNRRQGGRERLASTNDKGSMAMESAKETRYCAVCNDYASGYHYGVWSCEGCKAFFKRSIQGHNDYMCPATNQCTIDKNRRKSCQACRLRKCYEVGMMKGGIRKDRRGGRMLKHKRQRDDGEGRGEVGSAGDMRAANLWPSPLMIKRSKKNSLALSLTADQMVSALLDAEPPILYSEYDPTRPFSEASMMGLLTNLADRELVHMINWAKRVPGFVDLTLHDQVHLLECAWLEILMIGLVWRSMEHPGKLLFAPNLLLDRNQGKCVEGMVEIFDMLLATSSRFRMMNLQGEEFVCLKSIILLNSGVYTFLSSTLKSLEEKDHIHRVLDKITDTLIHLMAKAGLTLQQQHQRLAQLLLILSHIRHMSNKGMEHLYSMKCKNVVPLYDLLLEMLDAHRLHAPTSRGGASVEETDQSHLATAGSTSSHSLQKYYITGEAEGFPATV
# T1 sequence (Q92731 whole entry, looked up, the tested form may be a part): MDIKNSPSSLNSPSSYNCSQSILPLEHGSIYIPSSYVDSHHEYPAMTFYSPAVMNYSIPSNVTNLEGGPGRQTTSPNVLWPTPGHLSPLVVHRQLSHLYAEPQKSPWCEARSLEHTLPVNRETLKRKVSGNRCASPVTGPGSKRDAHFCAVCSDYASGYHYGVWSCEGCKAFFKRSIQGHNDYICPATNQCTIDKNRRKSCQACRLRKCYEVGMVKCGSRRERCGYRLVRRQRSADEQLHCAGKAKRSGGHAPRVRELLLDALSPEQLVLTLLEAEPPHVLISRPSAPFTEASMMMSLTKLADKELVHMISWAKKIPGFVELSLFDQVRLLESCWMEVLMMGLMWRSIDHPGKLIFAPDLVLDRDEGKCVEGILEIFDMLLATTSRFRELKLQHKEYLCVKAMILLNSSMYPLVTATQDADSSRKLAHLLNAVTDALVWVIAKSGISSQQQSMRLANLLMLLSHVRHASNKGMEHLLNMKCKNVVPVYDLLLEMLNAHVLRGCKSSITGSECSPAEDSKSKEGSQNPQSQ
# Sequence of Estrogen receptor (Homo sapiens) (P03372 whole entry, looked up, the tested form may be a part): as the sequence (P03372 whole entry, looked up, the tested form may be a part) above
# Sequence of Estrogen receptor beta (Homo sapiens) (Q92731 whole entry, looked up, the tested form may be a part): as the sequence (Q92731 whole entry, looked up, the tested form may be a part) above
# Sequence of chimpanzee Androgen Receptor (AR), AR (gene 747460) (O97775 whole entry, looked up): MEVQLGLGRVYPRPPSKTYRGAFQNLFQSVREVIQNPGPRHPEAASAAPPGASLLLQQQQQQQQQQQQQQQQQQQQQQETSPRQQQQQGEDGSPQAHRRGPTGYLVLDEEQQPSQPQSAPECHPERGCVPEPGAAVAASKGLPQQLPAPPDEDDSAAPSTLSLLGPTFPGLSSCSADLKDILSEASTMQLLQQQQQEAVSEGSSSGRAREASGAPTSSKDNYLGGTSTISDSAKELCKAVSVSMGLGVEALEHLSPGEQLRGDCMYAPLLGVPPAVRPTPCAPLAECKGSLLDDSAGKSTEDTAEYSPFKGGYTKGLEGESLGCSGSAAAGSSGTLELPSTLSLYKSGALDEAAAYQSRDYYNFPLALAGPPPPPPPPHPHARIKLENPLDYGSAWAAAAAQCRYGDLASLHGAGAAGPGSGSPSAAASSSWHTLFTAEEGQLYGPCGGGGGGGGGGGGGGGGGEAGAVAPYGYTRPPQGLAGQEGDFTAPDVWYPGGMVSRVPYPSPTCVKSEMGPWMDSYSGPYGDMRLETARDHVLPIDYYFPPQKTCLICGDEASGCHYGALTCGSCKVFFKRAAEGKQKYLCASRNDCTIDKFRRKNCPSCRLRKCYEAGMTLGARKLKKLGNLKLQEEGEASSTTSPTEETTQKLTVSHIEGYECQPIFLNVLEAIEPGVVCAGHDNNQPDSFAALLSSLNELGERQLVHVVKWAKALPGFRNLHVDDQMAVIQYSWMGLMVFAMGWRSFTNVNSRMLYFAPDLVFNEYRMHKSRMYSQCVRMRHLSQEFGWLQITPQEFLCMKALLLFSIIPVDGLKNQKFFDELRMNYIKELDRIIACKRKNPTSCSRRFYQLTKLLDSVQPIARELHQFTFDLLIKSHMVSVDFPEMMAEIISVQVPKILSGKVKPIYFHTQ
# Sequence of bovine Estrogen Receptor (ER), ESR1 (gene 407238) (P49884 whole entry, looked up): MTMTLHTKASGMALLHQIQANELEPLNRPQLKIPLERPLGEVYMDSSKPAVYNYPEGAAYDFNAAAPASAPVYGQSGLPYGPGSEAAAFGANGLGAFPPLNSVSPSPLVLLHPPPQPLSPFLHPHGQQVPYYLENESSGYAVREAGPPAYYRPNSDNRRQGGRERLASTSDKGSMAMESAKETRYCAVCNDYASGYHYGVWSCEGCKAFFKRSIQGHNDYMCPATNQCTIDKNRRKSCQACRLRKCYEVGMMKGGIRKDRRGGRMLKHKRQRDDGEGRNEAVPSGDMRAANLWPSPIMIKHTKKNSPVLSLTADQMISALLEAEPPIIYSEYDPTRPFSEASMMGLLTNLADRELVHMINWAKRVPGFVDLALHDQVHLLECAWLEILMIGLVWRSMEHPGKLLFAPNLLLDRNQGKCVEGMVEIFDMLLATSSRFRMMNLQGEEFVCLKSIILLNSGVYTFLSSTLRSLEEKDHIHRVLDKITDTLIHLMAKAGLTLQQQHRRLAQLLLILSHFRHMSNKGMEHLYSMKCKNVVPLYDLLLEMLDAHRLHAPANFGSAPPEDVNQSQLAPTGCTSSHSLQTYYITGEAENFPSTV
# Sequence of human Peroxisome Proliferator-activated Receptor alpha (PPARa), PPARA (gene 5465) (Q07869 whole entry, looked up): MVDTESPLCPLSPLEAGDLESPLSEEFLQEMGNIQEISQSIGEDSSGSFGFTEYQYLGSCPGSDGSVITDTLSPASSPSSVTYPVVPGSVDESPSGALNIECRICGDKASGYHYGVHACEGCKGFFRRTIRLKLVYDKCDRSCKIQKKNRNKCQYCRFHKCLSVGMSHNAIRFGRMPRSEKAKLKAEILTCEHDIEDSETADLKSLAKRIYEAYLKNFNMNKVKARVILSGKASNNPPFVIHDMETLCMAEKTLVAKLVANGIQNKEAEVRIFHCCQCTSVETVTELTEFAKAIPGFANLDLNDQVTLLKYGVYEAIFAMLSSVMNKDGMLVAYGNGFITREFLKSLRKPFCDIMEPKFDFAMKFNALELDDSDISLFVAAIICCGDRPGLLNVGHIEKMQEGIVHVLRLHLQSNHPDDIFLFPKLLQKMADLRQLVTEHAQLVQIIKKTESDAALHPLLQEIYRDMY
# Sequence of PGR (gene 5241) (P06401 whole entry, looked up): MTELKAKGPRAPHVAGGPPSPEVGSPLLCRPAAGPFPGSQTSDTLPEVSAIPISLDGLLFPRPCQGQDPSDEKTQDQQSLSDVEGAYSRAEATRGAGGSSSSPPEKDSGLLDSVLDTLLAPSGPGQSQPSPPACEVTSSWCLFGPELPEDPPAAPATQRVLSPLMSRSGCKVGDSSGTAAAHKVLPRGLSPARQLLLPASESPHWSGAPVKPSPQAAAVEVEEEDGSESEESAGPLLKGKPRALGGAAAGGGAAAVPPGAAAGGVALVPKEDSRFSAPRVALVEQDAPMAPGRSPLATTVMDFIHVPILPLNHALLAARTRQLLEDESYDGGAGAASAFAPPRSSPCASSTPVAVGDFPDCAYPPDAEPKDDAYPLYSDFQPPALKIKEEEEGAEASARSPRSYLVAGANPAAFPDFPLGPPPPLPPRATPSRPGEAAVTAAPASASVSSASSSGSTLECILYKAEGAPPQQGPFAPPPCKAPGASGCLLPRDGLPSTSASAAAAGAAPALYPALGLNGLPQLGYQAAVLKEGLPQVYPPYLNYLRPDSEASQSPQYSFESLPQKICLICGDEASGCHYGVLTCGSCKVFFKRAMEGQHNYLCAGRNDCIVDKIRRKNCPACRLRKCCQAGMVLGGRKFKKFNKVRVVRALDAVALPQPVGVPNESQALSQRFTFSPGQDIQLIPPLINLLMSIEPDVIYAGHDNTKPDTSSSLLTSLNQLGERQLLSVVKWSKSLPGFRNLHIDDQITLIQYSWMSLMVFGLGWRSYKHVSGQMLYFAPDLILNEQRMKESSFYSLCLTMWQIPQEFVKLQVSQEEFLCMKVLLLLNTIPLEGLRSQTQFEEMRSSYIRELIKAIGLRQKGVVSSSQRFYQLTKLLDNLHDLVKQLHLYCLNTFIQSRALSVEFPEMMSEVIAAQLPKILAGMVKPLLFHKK
smiles,measurement,setting,value
Cc1ccc(N)cc1Cl,outcome,[1],inactive
same,outcome,[2],inactive
same,outcome,[3],inactive
same,outcome,[4],inactive
same,AC50,[5],15.3 µM (active)
same,outcome,[6],inactive
BrCCBr,outcome,[7],inactive
same,outcome,[2],inactive
same,outcome,[3],inactive
same,outcome,[5],inactive
same,outcome,[6],inactive
Nc1ccc(-c2ccc(N)c(Cl)c2)cc1Cl,outcome,[8],inactive
same,AC50,PGR (gene 5241),41.1 µM (active)
C1CCC(NC2CCCCC2)CC1,outcome,[2],inactive
same,outcome,[3],inactive
O=C(NCO)NCO,outcome,[2],inactive
same,outcome,[3],inactive
CCOP(=S)(OCC)Oc1nc(Cl)c(Cl)cc1Cl,outcome,[8],inactive
same,AC50,[2],70.6 µM (active)
same,AC50,[3],71.3 µM (active)
same,AC50,[4],50 µM (active)
same,AC50,[5],61.5 µM (active)
same,AC50,[6],58.9 µM (active)
CC(C)(OO)c1ccccc1,outcome,[7],inactive
same,outcome,[2],inactive
same,outcome,[3],inactive
CCN(CC)C(=O)Cl,AC50,[1],2.82 µM (active)
CNC(=O)O/N=C/C(C)(C)S(C)=O (stereo not given),outcome,[1],inactive
same,outcome,[2],inactive
same,outcome,[3],inactive
same,outcome,[4],inactive
same,outcome,[5],inactive
same,outcome,[6],inactive
CCC[CH2][Sn]([Cl])([Cl])[Cl],AC50,[1],25 µM (active)
same,outcome,[2],inactive
same,outcome,[3],inactive
COc1cc(-c2ccc(N)c(OC)c2)ccc1N,AC50,[1],18.5 µM (active) and 25 µM (active)
same,outcome,[9],inactive
same,AC50,[10],14.1 µM (active)
same,outcome,[10],inactive
